A selection: hits, their analogues and other compounds. The true share with any hit is near 2.8%.
HepG2 viability: kills HepG2 cells in TGF-b inhibitor counter-screen; HepG2 CAGA-GFP viability, ATP luminescence, 18 h; Potency, µM (top dose mostly 46.1 µM), for inactives: top-dose activity change, negative = cytotoxicity, hits mostly cytotoxic; 410,000 compounds, 0.76% hits; AID 588856; note: potency is the fitted concentration of half-maximal effect
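CellTiter-Glo luminescence gave cytotoxicity after 18 hours at 37 degrees C. The cells were HepG2 CAGA-GFP in 1% FBS DMEM, stimulated with 500 pg/mL TGF-beta after compound addition. %Activity was normalised to no-cell wells (complete cell-killing) and DMSO (no toxicity), and curves were fitted and classified.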
CtBP-E1A blk: blocks the CtBP interaction with E1A | AlphaScreen GST-E1A/His-CtBP binding, 1536-well; stronger effect = lower value | AID 651724 | 340,000 compounds, 0.49% hits | activity change, % (test concentration not listed); in the data active = activity change below about -65%; inconclusive = mostly about -30% to -63%; note: % is set by controls: 0 for no effect and ±100 for the full control effect
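Protein mix (5X: 125 nM each GST-E1A, His-CtBP) was incubated with pinned compound 2 h at 37 deg C in dark, in 50 mM Tris pH 8.0 buffer with 300 mM NaCl. Glutathione donor and nickel acceptor beads followed; AlphaScreen signal read after 1 h.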
Six1-Eya2 inh: Six1/Eya2 interaction inhibition | Q15475+O00167 | AlphaScreen GST-Six1/His-Eya2 binding, biochemical; stronger effect = lower value | activity change, % (no concentration beside the values) | 360,000 compounds, 0.56% hits; in the data active = activity change below about -65%; inconclusive = mostly about -30% to -63%; note: % is set by controls: 0 for no effect and ±100 for the full control effect
Target sequence (O00167 whole entry, looked up): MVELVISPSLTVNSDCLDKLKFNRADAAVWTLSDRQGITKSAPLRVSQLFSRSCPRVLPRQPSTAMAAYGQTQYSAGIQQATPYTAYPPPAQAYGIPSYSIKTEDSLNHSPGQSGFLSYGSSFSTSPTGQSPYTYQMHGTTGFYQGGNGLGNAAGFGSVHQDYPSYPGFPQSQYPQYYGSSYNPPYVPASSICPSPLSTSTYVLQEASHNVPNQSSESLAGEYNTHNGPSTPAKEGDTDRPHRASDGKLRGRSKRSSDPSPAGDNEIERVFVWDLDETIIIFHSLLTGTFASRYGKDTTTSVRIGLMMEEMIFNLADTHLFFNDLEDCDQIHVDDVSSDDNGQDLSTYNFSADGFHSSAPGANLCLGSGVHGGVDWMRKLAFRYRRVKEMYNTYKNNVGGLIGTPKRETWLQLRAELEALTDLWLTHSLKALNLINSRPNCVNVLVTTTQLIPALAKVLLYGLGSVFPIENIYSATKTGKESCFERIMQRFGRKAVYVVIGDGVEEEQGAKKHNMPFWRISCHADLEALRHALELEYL
Target sequence (Q15475 whole entry, looked up): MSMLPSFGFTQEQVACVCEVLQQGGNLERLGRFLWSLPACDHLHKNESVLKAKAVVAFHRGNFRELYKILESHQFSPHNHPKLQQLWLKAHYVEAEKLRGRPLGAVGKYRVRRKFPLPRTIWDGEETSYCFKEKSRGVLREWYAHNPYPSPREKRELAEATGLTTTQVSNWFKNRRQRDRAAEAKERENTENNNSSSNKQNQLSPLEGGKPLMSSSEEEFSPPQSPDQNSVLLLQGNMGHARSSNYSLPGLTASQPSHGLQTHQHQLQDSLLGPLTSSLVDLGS
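AlphaScreen luminescence read after one hour at 37 °C in darkness. Pin-transferred compounds met GST-Six1 and His-Eya2 protein (5X stock 250 nM/500 nM) plus glutathione donor and Ni-chelate acceptor beads (5X, 50 ug/mL).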
TGFb SMAD3 inh: TGF-b pathway inhibition; Potency, µM (top dose mostly 46.1 µM), without a hit: at the top dose activity, negative = inhibition, actives largely listed as inhibitors; HepG2 CAGA-GFP TGF-b/SMAD3 reporter, GFP fluorescence, 18 h; TGF-beta stimulated, 500 pg/mL final; 410,000 compounds, 1.2% hits; note: potency is the fitted concentration of half-maximal effect; % is set by controls: 0 for no effect and ±100 for the full control effect; nearly all actives have a fitted effect of over 65% in size
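Cell-based qHTS in HEPG2 carrying a CAGA-GFP Smad reporter; compounds added before 500 pg/mL final TGF-beta, 18 h incubation at 37 degrees C, GFP fluorescence quantified per cell by imaging cytometry.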
S2 tox: viability counter-screen for ATXN expression inhibitors; S2 cells (HEK-293 line with an ATXN2-luciferase reporter) viability, CellTiter-Fluor protease fluorescence, 24 h; Potency, µM (highest dose often 56.7 µM), actives largely listed as cytotoxic; 400,000 compounds, 0.49% hits; note: potency is the fitted concentration of half-maximal effect; nearly all actives have a fitted effect of over 40% in size
ATXN2 expr inh: inhibitors of ATXN2 expression; HEK-293 ATXN2-luciferase reporter, luminescence, 24 h; Potency, µM (titrated, usually from 57 µM), for inactives: at the highest dose activity change, negative = inhibition, actives largely listed as inhibitors; 360,000 compounds, 0.72% hits; AID 1745845; note: potency is the fitted concentration of half-maximal effect; % is set by controls: 0 for no effect and ±100 for the full control effect; nearly all actives have a fitted effect of over 55% in size
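ATXN2-luciferase reporter cells (luciferase flanked by upstream and downstream ATXN2 gene portions) were treated 24 h at 37 °C with compounds at up to 57 uM. SteadyGlo luminescence gave expression; GF-AFC fluorescence gave viability.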
SKNSH spheroid: reduced viability of SK-N-SH 3D spheroids, orthogonal test | 65 compounds, 70% hits | SK-N-SH 3D spheroid viability, PI/Hoechst imaging, 72 h | shares compounds with ATXN2 expr inh | Potency, µM (titrated, usually from 30.7 µM), usual class: inhibitors
SJ-GBM2 3D tox: lowers viability of SJ-GBM2 3D spheroids; 65 compounds, 80% hits; AID 1347136; shares compounds with ATXN2 expr inh; SJ-GBM2 3D spheroid viability, PI/Hoechst imaging, 72 h; Potency, µM (doses to about 30.7 µM), actives largely listed as inhibitors
Daoy spheroid: Daoy 3D spheroid viability loss | shares compounds with ATXN2 expr inh | Daoy 3D spheroid viability, PI/Hoechst imaging, 72 h | Potency, µM (highest dose often 30.7 µM), usual class: inhibitors | 65 compounds, 50% hits | AID 1347137
TC32 3D casp: TC32 spheroid caspase-3/7 activation, orthogonal screen. TC32 3D spheroids, caspase-3/7 fluorescence imaging, 24 h. shares compounds with ATXN2 expr inh. 65 compounds, 30% hits. AID 1347138. Potency, µM (series often up to 30.7 µM), hits mostly inhibitors
TC32 spheroid: kills TC32 spheroids in orthogonal 3D test; shares compounds with ATXN2 expr inh; 65 compounds, 60% hits; Potency, µM (titrated, usually from 30.7 µM), hits mostly inhibitors; TC32 3D spheroid viability, PI/Hoechst imaging, 72 h
MG63 spheroid: reduced viability of MG-63 (6-TG R) 3D spheroids, orthogonal test. AID 1347140. shares compounds with ATXN2 expr inh. Potency, µM (titrated, usually from 30.7 µM), hits mostly inhibitors. 65 compounds, 50% hits. MG-63 (6-TG R) 3D spheroid viability, PI/Hoechst imaging, 72 h
RD spheroid: reduced viability of RD 3D spheroids, orthogonal test. RD rhabdomyosarcoma 3D spheroid viability, PI/Hoechst imaging, 72 h. Potency, µM (titrated, usually from 30.7 µM), actives largely listed as inhibitors. 65 compounds, 50% hits. AID 1347141. shares compounds with ATXN2 expr inh
Active calls of the source: *. Unless noted, calls come from the whole dose curve; as a rule, active = well fitted curve in the direction sought with a large enough effect; inconclusive = small, poorly fitted or top-dose-only effect, or another doubt; inactive = no such curve, though single readings can be large; an effect the other way counts as inactive or inconclusive.

`O=C1C(Cl)=C(NCCN2CCOCC2)C(=O)c2ncccc21` gave ATXN2 expr inh 9.68µM*, SKNSH spheroid 3.23µM*, SJ-GBM2 3D tox 4.56µM*, Daoy spheroid 6.44µM*, TC32 3D casp inactive, TC32 spheroid 11.4µM*, MG63 spheroid 5.11µM* and RD spheroid 11.4µM*.
CCOc1cc(N2CCC(O)CC2)ccc1Nc1ncc2c(n1)N(C)c1ccccc1C(=O)N2C was read as ATXN2 expr inh 64.0%, SKNSH spheroid inconclusive, SJ-GBM2 3D tox inactive, Daoy spheroid inactive, TC32 3D casp inactive, TC32 spheroid inactive, MG63 spheroid inactive and RD spheroid inconclusive.
`O=C(Cc1cccc2ccccc12)Nc1ccc(O)cc1C(=O)O` gave HepG2 viability 17.0%, CtBP-E1A blk 3.7, Six1-Eya2 inh -1.1, TGFb SMAD3 inh -8.9%, S2 tox inactive and ATXN2 expr inh -1.7%.
Screening COc1ccc(CC(=O)Oc2ccc(F)cc2)cc1 returned HepG2 viability 2.9%, CtBP-E1A blk 22.4, Six1-Eya2 inh 27.6, TGFb SMAD3 inh 4.3%, S2 tox inactive and ATXN2 expr inh -7.9%.
`CC(=O)O[C@H]1C(=O)[C@@]2(C)[C@H]([C@H](OC(=O)c3ccccc3)[C@]3(O)C[C@H](OC(=O)[C@H](O)[C@@H](NC(=O)c4ccccc4)c4ccccc4)C(C)=C1C3(C)C)[C@]1(OC(C)=O)CO[C@@H]1C[C@@H]2O` gave HepG2 viability -39.5%, CtBP-E1A blk -20.1, Six1-Eya2 inh 4.2, TGFb SMAD3 inh -19.7%, S2 tox inconclusive, ATXN2 expr inh -24.2%, SKNSH spheroid 0.144µM*, SJ-GBM2 3D tox 0.0102µM*, Daoy spheroid 0.144µM*, TC32 3D casp inconclusive, TC32 spheroid 0.0144µM*, MG63 spheroid inconclusive and RD spheroid 0.0574µM*.
Screening CC(=O)OCC(=O)[C@@]12N=C(C)O[C@@H]1C[C@H]1[C@@H]3CCC4=CC(=O)C=C[C@]4(C)[C@H]3[C@@H](O)C[C@@]12C returned S2 tox inactive, ATXN2 expr inh -6.3%, SKNSH spheroid inactive, SJ-GBM2 3D tox inconclusive, Daoy spheroid inactive, TC32 3D casp inactive, TC32 spheroid inactive, MG63 spheroid inactive and RD spheroid inactive.
For CC(=O)O[C@@]12CO[C@H]1C[C@H](O)[C@@]1(C)C(=O)[C@H](O)C3=C(C)[C@@H](OC(=O)C(O)[C@@H](NC(=O)OC(C)(C)C)c4ccccc4)C[C@@](O)([C@@H](OC(=O)c4ccccc4)[C@@H]21)C3(C)C (stereo partly drawn) the results were ATXN2 expr inh inconclusive, SKNSH spheroid 0.0256µM*, SJ-GBM2 3D tox 0.0046µM*, Daoy spheroid 2.56µM*, TC32 3D casp inactive, TC32 spheroid inconclusive, MG63 spheroid 8.1µM* and RD spheroid inconclusive.
COc1cc(=O)n2c(c1C(=O)NC(C)c1ccco1)CCN(Cc1ccc3nsnc3c1)CC2 (stereo not drawn) was read as S2 tox inactive.
For O=C(NC(c1ccc(-c2ccccc2)cc1)c1cnccn1)C1CCN(Cc2ccc(Oc3ccccc3)cc2)CC1 (stereo not drawn) the results were HepG2 viability -61.6%, CtBP-E1A blk -0.6, Six1-Eya2 inh -5.3, TGFb SMAD3 inh inconclusive, S2 tox inconclusive and ATXN2 expr inh inconclusive.
For COc1ccccc1-c1cc2nc(C)c(CCC(=O)Nc3ccc(Br)c(C)c3)c(C)n2n1 the results were HepG2 viability -17.9%, TGFb SMAD3 inh inconclusive, S2 tox inactive and ATXN2 expr inh -8.3%.
Screening CC(C)C[C@H](NC(=O)[C@H](Cc1ccccc1)NC(=O)c1cnccn1)B(O)O returned S2 tox 50.1µM*, ATXN2 expr inh 0.0273µM*, SKNSH spheroid 0.0102µM*, SJ-GBM2 3D tox 0.0162µM*, Daoy spheroid 0.0323µM*, TC32 3D casp 0.181µM*, TC32 spheroid 0.0181µM*, MG63 spheroid 0.081µM* and RD spheroid 0.0114µM*.
`CCCN1C(=O)c2ccccc2NC1c1ccc(OC)c(COc2ccc([N+](=O)[O-])c(C)c2)c1` (stereo not drawn) gave HepG2 viability -4.5% and TGFb SMAD3 inh 17.2%.
CCOC(=O)CSc1nc2cc3c(cc2c(=O)n1Cc1ccc(C(=O)NCCc2ccc(OC)c(OC)c2)cc1)OCO3 was read as HepG2 viability -1.1% and TGFb SMAD3 inh -5.9%.

Screens (PubChem BioAssay)
